Screens from PubChem.
DT40 TDP1 no CPT: qHTS for Inhibitors of human tyrosyl-DNA phosphodiesterase 1 (TDP1): qHTS in cells in absence of CPT; DT40 Tdp1-/- hTDP1 cells, no CPT, ATP luminescence, 48 h; 420,000 tested, 15% active; AID 686978, 2013; Potency, µM (highest dose often 46.2 µM), usual class: inhibitors; further: nearly all actives have a fitted effect of over 55% in size
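Growth kinetics read by CellTiter-Glo luminescence after ≥48 hr at 37 °C. Cells: DT40 Tdp1-/- stably carrying human TDP1, 400 per well, compound exposure in the absence of CPT (DMSO vehicle).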
TDP1 cell CPT: qHTS for Inhibitors of human tyrosyl-DNA phosphodiesterase 1 (TDP1): qHTS in cells in presence of CPT. chicken DT40 Tdp1-/-;hTDP1 cells + 20 nM CPT, ATP luminescence, 48 h. Potency, µM (series often up to 46.2 µM), usual class: inhibitors. 420,000 tested, 12% active; further: nearly all actives have a fitted effect of over 55% in size
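Chicken DT40 Tdp1-/- cells stably complemented with human TDP1 were seeded at 400 cells/well in medium containing 20 nM camptothecin, exposed to pin-transferred compounds, and grown at 37 °C for at least 48 hr. Viability was read as ATP luminescence.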
HT1080 IDH1KD tx: qHTS for induction of synthetic lethality in tumor cells producing 2HG: qHTS for the HT-1080-IDH1KD cell line. HT-1080 IDH1 knockdown viability, ATP luminescence, 48 h. 360,000 tested, 2% active. Potency, µM (titrated, usually from 46.1 µM), most hits filed as cytotoxic
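After a 2 h attachment period, IDH1KD HT-1080 cells took pin-transferred compound for 48 h at 37 °C; ATP-based luminescence after 10 min room-temperature reagent incubation reported viability.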
IL-1B inflam inh: qHTS for Inhibitors of Inflammasome Signaling: IL-1-beta AlphaLISA Primary Screen; activity change, % at 57.5 µM; AID 743279, 2014; 360,000 tested, 4.7% active; THP-1 LPS/ATP IL-1B secretion, AlphaLISA, 16 h; active compounds read low; in the data active means activity change below about -50%; inconclusive means mostly about -30% to -49%
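Secreted IL-1B measured by AlphaLISA bead assay after 16 h compound exposure of THP-1 cells; compounds (final up to 57.5 uM) added 1 h before LPS (250 ng/mL) and ATP (1.25 mM) stimulation; lower signal means less secretion.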
HT1080-NT tox: qHTS for induction of synthetic lethality in tumor cells producing 2HG: qHTS for the HT-1080-NT fibrosarcoma cell line. HT-1080-NT fibrosarcoma viability, CellTiter-Glo ATP luminescence, 48 h. Potency, µM (series often up to 46.1 µM), hits mostly cytotoxic. 360,000 tested, 1.6% active. AID 686970, 2013;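 further: NT is the 2HG producing partner of a matched IDH1 knockdown line; nearly all actives have a fitted effect of over 55% in size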
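Toxicity toward the 2HG-producing NT line was scored as %Activity, normalised to DMSO and no-cell wells, from CellTiter-Glo luminescence after 48 hours' treatment.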
ELG1 repair inh: qHTS screen for small molecules that inhibit ELG1-dependent DNA repair in human embryonic kidney (HEK293T) cells expressing luciferase-tagged ELG1; HEK293T ELG1-luciferase reporter, luminescence, 16 h; DNA damage induced by 5-fluorouridine; 330,000 tested, 2.3% active; Potency, µM (series often up to 46.1 µM), usual class: inhibitors; further: nearly all actives have a fitted effect of over 55% in size
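HEK293T cells expressing luciferase-tagged ELG1 (2,000/well) received 5-Fluorouridine plus compound or DMSO for 16 hr at 37 °C. Luciferase was read by ONE-Glo luminescence after 30 min at room temperature.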
A number is an active result; n = inactive; u = inconclusive; x = no result given; ! = a repeat was not active; [ ] = dose if it differs, or a comment. Compounds with a hit are over-represented: about 19% of the library has one in this group of screens. Unless noted, the call rests on the fitted dose curve; in most records, active means well fitted curve in the direction sought with a large enough effect; inconclusive means small, poorly fitted or top-dose-only effect, or another doubt; inactive means no such curve, though single readings can be large; an effect the other way counts as inactive or inconclusive.

SMILES | DT40 TDP1 no CPT | TDP1 cell CPT | HT1080 IDH1KD tx | IL-1B inflam inh | HT1080-NT tox | ELG1 repair inh
O=C(CSc1nnc(NC2CCCCC2)s1)NCc1ccco1 | u | n | n | n | n | n
N#CCSc1nnc(-c2sc3ccccc3c2Cl)o1 | u | u | u | -94 | u | u
O=S(=O)(Nc1ccc(N2CCOCC2)cc1)c1c(F)cc(F)cc1Br | n | n | n | n | n | n
Cc1cc(Cl)c(S(N)(=O)=O)cc1OCC(=O)NC1CCCCC1 | n | n | n | n | n | n
O=[N+]([O-])c1ccc2c(c1)C(=NO)c1cc(F)ccc1-2 | 11.6µM | 16.4µM | n | u | n | x
O=C(CCNC(=O)c1ccco1)NCc1ccc(C(=O)O)cc1 | n | n | n | n | n | n
CCOC(=O)C(=CNc1cscc1S(=O)(=O)C(C)C)C(=O)OCC | u | n | n | n | n | n
COc1ccc(C(=O)Nc2ccc3nc4c(c(Nc5ccc(OC)c(OC)c5)c3c2)CCCC4)c(OC)c1 | 2.91µM | 3.26µM | x | x | x | x
COc1ccc(NC2=Nc3ccccc3N3C2=Nc2c(c(C)nn2-c2ccc(C)cc2)C3c2cccnc2)cc1 (stereo unspecified) | u | 21µM | n | n | n | n
O=S(=O)(NC1CC(NS(=O)(=O)OCC(Cl)(Cl)Cl)C2CCCCC12)OCC(Cl)(Cl)Cl (stereo unspecified) | 15µM | 15µM | u | n | u | u
O=C(NCc1ccncc1)c1ccc(Br)cc1 | n | n | n | n | n | n
COC(=O)c1cc(CSc2nnc(NC3CCCCC3)s2)oc1C | u | u | 18µM | n | n | n
Cc1ccc(-n2c(C)cc(C(=O)CSc3n[nH]c(N)n3)c2C)cc1 | 13µM | u | u | n | n | u
S=c1[nH]nc(COc2ccc(Cl)cc2)n1Cc1ccco1 | 20.6µM | n | n | n | n | n
O=C(NN=c1c(=O)c2ccccc2c1=O)c1ccccc1 | 18µM | 18µM | n | u | n | n
COc1cc(OC)c2c(-c3ccccc3)cc(=O)oc2c1C(CC(=O)N1CCOCC1)c1ccc(N(C)C)cc1 (stereo unspecified) | u | u | n | n | n | u
CCc1nc2ccc(C(=O)NCc3cccs3)cn2c1N(CCC(C)C)CCN(C)C | u | u | u | n | u | x
CN(C)C1=NC[C@H](Cc2ccccc2)N1CCC1CCCC1 | u | 20.6µM | n | n | n | n
CCCN1CCN(C(=S)Nc2ccccc2C(F)(F)F)CC1 | n | n | n | n | n | u
COc1ccc(C(=O)Nc2ccc3nc4c(c(Nc5ccccc5OC)c3c2)CCCC4)c(OC)c1 | 3.26µM | 3.66µM | x | x | x | x
COc1ccc2c(c1)c(C)cc[n+]2Cc1ccccc1 | 1.64µM | 2.59µM | 23.1µM | n | 14.6µM | n
CCOc1ccc2cc(C#N)c(SCC(=O)N3CCC(C)CC3)nc2c1 | 20.6µM | u | n | n | n | u
Cc1ccc(-c2nnn(CC(=O)N(CC(=O)NCCC(C)C)c3ccc(F)cc3)n2)cc1 | n | n | x | x | x | x
O=C(Nc1cc(Cl)cc(Cl)c1)N[C@@H]1CC[C@@H](CCNS(=O)(=O)c2cccc(F)c2)O[C@@H]1CO | 16µM | u | u | n | 18µM | x
CCC1CC2(C)NC(=O)c3c(sc4c3CC(C)(C)OC4)N2C1=O (stereo unspecified) | 21µM | u | n | n | n | u
SMILES | DT40 TDP1 no CPT | TDP1 cell CPT | HT1080 IDH1KD tx | IL-1B inflam inh | HT1080-NT tox | ELG1 repair inh
CCC(=O)N1CCc2cc(S(=O)(=O)NCCC(=O)Nc3cc(C)ccc3OC)ccc21 | n | n | x | x | x | x
CCOc1ccc(OCC)c(Nc2cc(C)nc3nc(C)nn23)c1 | u | 18.4µM | n | n | n | n
COC(=O)[C@]12CCCCC=C1N(Cc1ccc3c(c1)OCO3)C(=O)[C@H](CC(=O)NCc1ccccc1)C2 | u | u | n | n | n | x
COc1cccc(-c2ncc3ccccc3c2COC(=O)N2CCCCC2)c1 | 16µM | u | n | n | n | u
Cc1ccc(-c2cccc(-c3cc(=O)oc4ccc(C(C)(C)C)cc34)c2)cc1 | 23µM | u | n | n | n | n
Cn1c2c(c(=O)n(C)c1=O)C(C(F)(F)F)(C(F)(F)F)N=C(c1ccc(Cl)cc1)N2 | 1.3µM | 0.92µM | 7.3µM | n | u | 0.65µM
COc1cc(NC(=O)c2ccco2)c(OC)cc1NC(=O)CCC(=O)Nc1cc(C)cc(C)c1 | u | u | n | n | n | 21µM
CCOC(=O)c1cc(-c2cc3ccccc3o2)nc2c1c(=O)[nH]c(=O)n2CCOC | n | n | n | n | n | n
Cc1ccnc(NC(=O)COc2ccc3oc4c(c3c2)CCCC4)c1 | 12µM | u | n | n | n | u
CC[C@]12c3[nH]c4cc(CCC(=O)N(C)C)ccc4c3CCN1C(=O)[C@@H](CC(=O)NC(C)(C)C)C[C@@H]2C(=O)N1CCN(C(=O)c2ccco2)CC1 | n | n | n | n | n | u
O=C(NCCO)c1cc2c([nH]c3ccccc32)c(-c2ccc(F)cc2)n1 | 16µM | u | n | -93 | n | u
CC(=O)c1cc(CN2CCN(Cc3ccccc3)C(CCO)C2)cs1 (stereo unspecified) | n | n | n | n | n | n
COc1ccc(CNC(=O)CN(C)c2nn3c(=O)cc(C)nc3s2)cc1 | n | n | x | x | x | x
Nc1nnnn1/N=C/c1ccccc1C(F)(F)F | 18µM | 12µM | n | n | n | n
O=C1CC(c2cccc([N+](=O)[O-])c2)c2cc3c(cc2N1)CCC3 (stereo unspecified) | 26µM | 18µM | u | n | u | 16µM
O=C(COC(=O)COc1ccc(Cl)cc1)NCc1cccs1 | n | u | n | n | n | u
Cc1nnc(N/N=C/c2c(Cl)cccc2Cl)n1N | n | n | n | -105 | n | n
CC(C)N1CCN(Cc2cc3ccccc3[nH]2)CC1CCO (stereo unspecified) | n | n | n | n | n | u
